From PubChem
Mdm2 MdmX PPI = inhibitors of human Mdm2/MdmX interaction. O15151+Q00987. SaOS-2 split-luciferase Mdm2/MdmX complementation, luminescence. inhibition, % at 8 µM. 330,000 compounds, 3% hits;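 active = inhibition of at least 50% at 8 µM in the primary screen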
Jurkat NFkB inh = lowers PMA/ionomycin-induced NF-kB signal in Jurkat cells; PMA/ionomycin-induced NF-kB luciferase reporter, luminescence; inhibition, % at 4 µM; 330,000 compounds, 0.53% hits; AID 435003; in the data active = inhibition above about 50%
Gli-Sufu antag = Gli-Sufu pathway antagonism; Sufu-KO-LIGHT fibroblasts, Gli luciferase reporter luminescence; inhibition, % at 5 µM; 340,000 compounds, 0.74% hits; AID 588413;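 active = inhibition above about 55%, limit read from the data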
697 NFkB inh = inhibitors of the PMA/ionomycin-induced NF-kB reporter in 697 B cells | 697 B-cell NF-kB luciferase reporter, 16 h | inhibition, % at 4 µM | 330,000 compounds, 0.33% hits | AID 435022; in the data active = inhibition above about 35%
Shn3 3UTR inh = Schnurri-3 reporter inhibition in Clone20 osteoblasts. Clone20 osteoblast Shn3 3'UTR firefly luciferase, 24 h. inhibition, % at 12.5 µM. 360,000 compounds, 0.52% hits. AID 588674;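 active = mean inhibition of at least 75% with every replicate also reaching 75%; inconclusive = mean inhibition at least 75% but some replicate below; inactive = mean inhibition below 75%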
697 NFkB conf = lowers PMA/ionomycin-induced NF-kB signal in 697 B cells; shares compounds with 697 NFkB inh; 697 B-cell NF-kB luciferase, 16 h; inhibition, % at 4 µM; 2,000 compounds, 35% hits; AID 449746; in the data active = inhibition mostly above about 28%, no sharp cut-off; inactive = mostly below about 22%
Mdm2 MdmX conf = human Mdm2/MdmX binding inhibition, confirmed; inhibition, % at 8 µM; shares compounds with Mdm2 MdmX PPI; 10,000 compounds, 55% hits; luminescent assay; in the data active = inhibition above about 40%
FLuc counter = inhibits full-length luciferase, flagging false Mdm2/MdmX hits; shares compounds with Mdm2 MdmX PPI; 6,200 compounds, 77% hits; inhibition, % at 8 µM; SaOS-2 full-length luciferase counterscreen, luminescence; AID 504607;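 active = mean inhibition at 8 µM reaching about 37%, which flags the compound as non-specific, limit read from the data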;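 note: p53-null SaOS-2 cells with luciferase driven by a doxycycline-inducible promoter; compound on cells about two nights before reading with doxycycline added after day one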
Each line names hits and unclear results; the compound was inactive in the other large screens (follow-up assays come after a bar, where shown). Rows were chosen to be rich in hits. Some 3.8% of all compounds tested hit in one or more screens of this group.

Oc1ccc(Nc2nc(-c3ccccc3F)nc3ccccc23)cc1	none
O=C(Nc1ccc([N+](=O)[O-])cc1Cl)c1cc(Cl)ccc1O	Mdm2 MdmX PPI 100, Gli-Sufu antag 56, Shn3 3UTR inh 95 | 697 NFkB conf inactive | Mdm2 MdmX conf 97 | FLuc counter 51
CCOC(=O)N1CCN(c2ncnc3c2cnn3-c2ccc(OC)cc2)CC1	none (no result: Mdm2 MdmX PPI, Jurkat NFkB inh, 697 NFkB inh)
S=c1[nH]nc(-c2ccccc2)n1/N=C/c1ccc(-c2ccccc2Cl)o1	Mdm2 MdmX PPI 90 | 697 NFkB conf inactive | Mdm2 MdmX conf 90 | FLuc counter 54
CS(=O)(=O)N1CCC(C(=O)Nc2cccc(Cl)c2)CC1	none
O=C(Nc1ccc(-c2nc3ccccc3s2)cc1)C1=COCCO1	none | 697 NFkB conf inactive
O=C(CCCN1C(=O)/C(=C/c2ccccc2Cl)SC1=S)Nc1cccnc1	Mdm2 MdmX PPI 87, 697 NFkB inh 83 | 697 NFkB conf 61 | Mdm2 MdmX conf 73 | FLuc counter inactive
O=C(O)c1nn(CCOc2c(Cl)cccc2Cl)c(=O)c2ccccc12	Mdm2 MdmX PPI 69 | 697 NFkB conf inactive | Mdm2 MdmX conf 54 | FLuc counter 44
C=CCNC(=O)c1ccc(Cn2cc(C(F)(F)F)ccc2=O)cc1	none
CCOC(=O)/C=C(\C)Sc1cc(=O)oc2ccccc12	Mdm2 MdmX PPI 54.7, 697 NFkB inh 35.7 | 697 NFkB conf 27.8 | Mdm2 MdmX conf inactive
CCOC(=O)C1=C(NC(=S)NC(=O)c2ccccc2)c2ccccc2CC1C(C)C (centres undefined)	Mdm2 MdmX PPI 96.2 | 697 NFkB conf inactive | Mdm2 MdmX conf inactive
CCOC(=O)C1=C(NC(=S)NC(=O)c2ccccc2)c2ccccc2CC1(C)CC (centres undefined)	Mdm2 MdmX PPI 76.8 | 697 NFkB conf inactive | Mdm2 MdmX conf 66.3 | FLuc counter 53.0
Cc1ccc(-c2cn3cccnc3n2)cc1NC(=O)c1cccs1	none
COc1ccccc1N(Cc1ccccc1)S(=O)(=O)c1cccc(C(=O)Nc2ccccn2)c1	Mdm2 MdmX PPI 67 | 697 NFkB conf inactive | Mdm2 MdmX conf 60 | FLuc counter 91
Cn1nc(-c2ccc(N3CCOCC3)c(NS(=O)(=O)c3ccccc3)c2)c2ccccc2c1=O	Mdm2 MdmX PPI 64.5, 697 NFkB inh 60.9 | 697 NFkB conf 33.3 | Mdm2 MdmX conf inactive
CC(=O)OCC1OC(OC2C[C@]3(C)C(CC(O)C4C([C@](C)(CCC=C(C)C)OC5OC(CO)C(O)C(O)C5O)CC[C@]43C)[C@@]3(C)CCC(O)C(C)(C)C23)C(O[C@@H]2OC(C)C(O)C(O)C2O)C(O)C1O (some centres undefined)	none
O=C(Nc1cc(Cl)ccc1Cl)c1ccc(-c2ccccc2)cc1	none
Cc1ccc(-n2c(-c3ccccc3)c[n+]3c2CCc2ccccc2-3)c(C)c1	Mdm2 MdmX PPI 81.8, Gli-Sufu antag 86.7, 697 NFkB inh 48.6, Shn3 3UTR inh inconclusive | 697 NFkB conf 27.8 | Mdm2 MdmX conf 65.5 | FLuc counter inactive
O=C(c1ccc2c(c1)OCCO2)C1CCN(C(=O)Nc2ccccc2F)CC1	none
C=CCOc1ccccc1CN(C(=O)CCl)c1ccc2c(c1)OCO2	Mdm2 MdmX PPI 89.7, 697 NFkB inh 42.1 | 697 NFkB conf 32.0 | Mdm2 MdmX conf 80.9 | FLuc counter inactive
Cc1sc2nc(C3CC3)nc(SCC(=O)N3c4ccccc4CC3C)c2c1C (centres undefined)	Mdm2 MdmX PPI 85 | 697 NFkB conf inactive | Mdm2 MdmX conf 90 | FLuc counter 53
Cn1c(=O)n(C)c2cc(/C=C3/NC(=O)N(Cc4ccccc4)C3=O)ccc21	Mdm2 MdmX PPI 50.7, 697 NFkB inh 46.8 | 697 NFkB conf 26.6 | Mdm2 MdmX conf inactive | FLuc counter 87.7
COc1ccc(C(=O)O/N=C(\N)c2ccccc2)c(OC)c1	Mdm2 MdmX PPI 93 | 697 NFkB conf inactive | Mdm2 MdmX conf 77 | FLuc counter 164
O=C(NC1CCCc2c1cnn2-c1ccccc1F)c1ccccn1 (centres undefined)	Mdm2 MdmX PPI 86 | 697 NFkB conf inactive | Mdm2 MdmX conf 72 | FLuc counter inactive
CC1=NN(S(=O)(=O)c2ccc(C)cc2)C(=O)c2ccccc2O1	none
